The entries come from a sample that favours hits as a whole.
GluA2 TARP mod: GluA2-stargazin AMPA receptor complex modulation. O88602+P19491. HEK293 GluA2+stargazin, membrane potential dye (FDSS), glutamate EC50; hits were called plate by plate, in both directions. calls only at 30 µM. hit rate 3.5% among 40,000. AID 1259245;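 active means any of four per-well response measures lying three or more SD from its plate-wide compound average, in either direction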
GIRK2 activator: GIRK2 channel activators by thallium flux; P48051; HEK293 GIRK2/NPY4 cells, thallium flux fluorescence; activation (% efficacy), % for hits at 37.5 µM; 34,000 tested, under 10 active;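 active means primary screen hit, no activity in plain HEK293 cells, and in GIRK2-only cells above 5% efficacy rising with concentration; inactive means the rest, including fluorescent compounds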;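 further: efficacy is normalized control-subtracted fluorescence 15 s after thallium addition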
Target sequence (P48051 whole entry, looked up): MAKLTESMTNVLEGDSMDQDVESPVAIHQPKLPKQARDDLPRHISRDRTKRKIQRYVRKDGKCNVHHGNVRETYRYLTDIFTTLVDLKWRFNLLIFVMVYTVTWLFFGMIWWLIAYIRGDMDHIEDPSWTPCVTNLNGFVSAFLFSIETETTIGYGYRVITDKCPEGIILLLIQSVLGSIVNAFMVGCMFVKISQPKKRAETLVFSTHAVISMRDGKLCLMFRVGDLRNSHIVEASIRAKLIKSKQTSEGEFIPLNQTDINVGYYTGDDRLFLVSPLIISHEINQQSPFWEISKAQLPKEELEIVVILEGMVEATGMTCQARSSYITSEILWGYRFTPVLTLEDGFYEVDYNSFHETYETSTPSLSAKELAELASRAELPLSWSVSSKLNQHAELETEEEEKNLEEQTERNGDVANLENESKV
The depositor's hits bear a star; i = inactive; / = not tested or not shown; + = active, no number.

SMILES	GluA2 TARP mod	GIRK2 activator
COC(=O)c1sccc1S(=O)(=O)N(CC(=O)Nc1ccc(OC)cc1)c1ccccc1	i	i
O=C(NCc1ccccc1)N1CCN(c2ccc3nnc(-c4ccco4)n3n2)CC1	+	i
COc1ccc(Cc2nc3ccccc3n2CC(=O)N2CCCCCC2)cc1OC	i	i
Cc1nnsc1C(=O)Nc1ccc2c(c1)N(C(=O)C1CC1)CC2	i	i
CSCCC(C)(O)CNC(=O)c1cc2ccccc2oc1=O (configuration not stated)	i	i
COc1ccc(C(=O)Nc2ccc(N3CCCC3=O)cc2)cc1	+	i
COc1ccc(S(=O)(=O)N2CCN(c3ccc(-c4ccncc4)nn3)CC2)c(OC)c1	+	i
COc1ccc(/C=C/C(=O)NCCNc2ccc(C)nn2)cc1OC	i	i
Cn1c(=O)c2c(nc(N3CCCCCC3)n2CC(O)COc2ccccc2)n(C)c1=O (configuration not stated)	i	/
CCc1ccc(S(=O)(=O)NCC2COC3(CCCCC3)O2)s1 (configuration not stated)	i	i
O=C(NCc1nc2ccccc2[nH]1)C1COCC(=O)N1Cc1ccccc1 (configuration not stated)	i	i
Cc1nn(C2CCS(=O)(=O)C2)c2nc(-c3ccco3)cc(C(=O)NCCc3ccc(F)cc3)c12 (configuration not stated)	+	i
CCCc1c(C(=O)Nc2cccc(C(=O)OC)c2)nnn1-c1ccccc1	+	i
Cc1ccc(S(=O)(=O)NCC(O)c2ccc(C(F)(F)F)cc2)s1 (configuration not stated)	i	i
Cc1cc([N+](=O)[O-])ccc1NC(=O)C(=O)NCC(c1cccs1)N(C)C (configuration not stated)	i	i
Cc1cc(C)c2c(n1)nn1c(NCCOCCO)cc(C)nc21	+	i
COC(=O)c1ccc2c(=O)n(CCC(=O)NCCCN3CCOCC3)c(=S)[nH]c2c1	+	i
O=S(=O)(c1cccc(Cl)c1)N1CCOC(c2ccccc2)C1 (configuration not stated)	/	i
Cn1c(=O)c2cc(C(=O)NCCC(c3ccccc3)c3ccccc3)sc2n(C)c1=O	i	i
CCN1CCc2nc(N)sc2C1	+	i
Cc1cc(C(=O)NCC2CCN(C(=O)c3cc4ccccc4o3)CC2)c(C)o1	i	i
NC(=O)CSc1nc(-c2ccccc2)c(NC(=O)c2ccccc2)s1	i	i
Cn1c(=O)c2cc(C(=O)N3CCN(c4ccccc4)CC3)sc2n(C)c1=O	i	/
CCN(CC)C(=O)CCCCCn1c(=S)[nH]c2ccccc2c1=O	+	/
O=C(c1ccc(F)cc1Cl)N1CCC2(CC1)NC(=O)N(CCc1ccccc1)C2=O	i	i
SMILES	GluA2 TARP mod	GIRK2 activator
CC1=NN(c2ccccc2)C(=O)C1C(=O)c1ccc(Br)o1 (configuration not stated)	+	i
COCCNc1nc2c(S(=O)(=O)c3ccccc3)nnn2c2ccc(Cl)cc12	i	i
O=C(Nc1ccc([N+](=O)[O-])cc1)C1CCCN(c2ccc(-c3ccccc3)nn2)C1 (configuration not stated)	i	i
O=C1/C(=C/c2ccccc2F)Oc2cc(O)ccc21	i	/
CCCNC(=O)Cn1nc2c(c1NC(=O)CCc1ccc(OC)cc1)CSC2	+	i
Cc1nnc2ccc(N3CCN(C(=O)NCc4ccccc4)CC3)nn12	i	i
CCn1ccnc1N1CCN(C(=O)Cc2ccc(F)cc2)CC1	i	i
O=S(=O)(NCCNc1cc(-n2cccn2)ncn1)c1cc(F)ccc1F	i	i
CCN(C(=O)NCc1ccccc1)C1CCCCC1	i	/
Cc1noc(C2CN(S(=O)(=O)c3cccc(Cl)c3C)C2)n1	+	i
Cc1cc(C)cc(OCCNC(=O)Cn2cnc(C(C)C)cc2=O)c1	i	i
COC(=O)C1=C(CS(=O)(=O)c2ccc(OC)c(OC)c2)NC(=O)NC1c1ccc(O)cc1 (configuration not stated)	i	/
CCCNC(=O)Cn1cc(OC)c(=O)cc1CSc1nc(C)cc(C)n1	+	i
O=C(NC(=S)Nc1ccc(S(=O)(=O)NC2CCCCC2)cc1)c1cccs1	+	/
C=CCN1CC(c2nc3ccccc3n2Cc2c(Cl)cccc2Cl)CC1=O (configuration not stated)	+	/
CS(=O)(=O)c1ccc(CC(=O)Nc2nc(-c3cccs3)cs2)cc1	i	/
O=S(=O)(c1cccs1)N(CCc1ccccc1)Cc1ccccn1	i	i
COc1ccc(-c2cc(CC(=O)NCCN3CCOCC3)no2)cc1	/	i
CN(C)CCCN(C(=O)c1ccno1)c1nc2ccc(Cl)cc2s1	/	i
COc1cccc(C(CNC(=O)COc2ccc3ccccc3c2)N2CCOCC2)c1 (configuration not stated)	i	i
COc1ccc(CCNC(=O)C(=O)c2cn(CC(=O)N3CCOCC3)c3ccccc23)cc1	+	/
